Screening results as filed in PubChem.
The list is not random: actives were taken first. Their share in the collection is about 3.7%.
DRV1 agonist – agonists of human resolvin D1 receptor DRV1 (GPR32) | CHO-K1 GPR32 beta-arrestin PathHunter luminescence, 90 min; zero percent set by DMSO-only wells | activation, % at 76.9 µM | hit rate 2.5% among 48,000 | AID 1346428;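 active means activation of at least 60% and not above a set upper limit, about 1 call in 100 departs from these limits; inconclusive means activation of 40% to 60%, or above that upper limit; inactive means activation under 40%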; further: 0% is about no effect
Target sequence (O75388 whole entry, looked up): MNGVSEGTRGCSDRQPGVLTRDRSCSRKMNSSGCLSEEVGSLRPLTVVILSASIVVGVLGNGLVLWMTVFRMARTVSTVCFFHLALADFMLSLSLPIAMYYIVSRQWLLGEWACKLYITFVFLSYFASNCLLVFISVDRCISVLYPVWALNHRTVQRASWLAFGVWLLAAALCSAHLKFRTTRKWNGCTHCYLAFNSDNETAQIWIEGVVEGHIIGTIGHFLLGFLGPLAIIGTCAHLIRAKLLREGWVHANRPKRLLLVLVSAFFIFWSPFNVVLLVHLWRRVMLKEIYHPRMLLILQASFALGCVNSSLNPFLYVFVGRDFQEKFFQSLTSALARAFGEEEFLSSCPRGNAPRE
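PathHunter enzyme-fragment complementation, CHO-K1 GPR32 stable line; 2,500 cells/well, overnight attach; cpd 90 min 37 °C 5% CO2; detection reagent 1 h RT; chemiluminescence. DMSO = EC0.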
HTT promoter inh – inhibits huntingtin promoter activity; HEK293 HTT promoter firefly luciferase reporter, 24 h; Potency, µM (top dose mostly 57.5 µM), without a hit: at the top dose activity change, negative = inhibition, actives largely listed as inhibitors; hit rate 0.93% among 48,000; AID 1508623; further: potency means the concentration at half of the fitted maximal effect; nearly all actives have a fitted effect of over 50% in size
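Quantitative HTS used concentration series of up to 57.5 uM final on HEK293 luciferase reporter cells, 24 h at 37 degrees C. Readout was Dual-Glo firefly luminescence.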
HTT-AS promoter – activators of huntingtin-antisense promoter activity. Potency, µM (doses to about 57.5 µM), for inactives: at the top dose activity change, positive = activation, usual class: activators. HEK293 HTT-AS promoter firefly luciferase reporter, 24 h; response scale: percent change from vehicle, -100% = no light. hit rate 0.24% among 48,000; further: potency means the concentration at half of the fitted maximal effect; nearly all actives have a fitted effect of over 55% in size
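Firefly luciferase readout (Dual-Glo, 10 min RT) after 24 h, 37 °C compound exposure (final up to 57.5 uM) of HEK293 reporter cells cultured 24 h beforehand; PTC124 at 50 uM final as control inhibitor; activity scaled vehicle 0%, zero RLU -100%.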
Numbers without * were called inactive; ? = inconclusive; / = no result shown; [ ] = dose if it differs, or a comment. Unless noted, the call rests on the fitted dose curve; in most records, active means well fitted curve in the direction sought with a large enough effect; inconclusive means small, poorly fitted or top-dose-only effect, or another doubt; inactive means no such curve, though single readings can be large; an effect the other way counts as inactive or inconclusive.

SMILES	DRV1 agonist	HTT promoter inh	HTT-AS promoter
CN(C)CCCN1c2ccccc2CCc2ccc(Cl)cc21	-9.5	?	-15.5%
O=c1cc[nH]c(=S)[nH]1	67.7*	-4.5%	10.8%
O=C(C=Cc1ccc(/C=C/C(=O)Nc2ccc(C3=NCCN3)cc2)cc1)Nc1ccc(C2=NCCN2)cc1	/	-6.0%	-21.7%
CCN(CC)S(=O)(=O)c1ccc(NC(=O)CCc2c(C)nc3cc(-c4ccc(Cl)cc4)nn3c2C)cc1	-5.7	?	-89.0%
CCOc1ccc(CCNC(=O)Cn2ncc3c(=O)oc4ccc(C)cc4c32)cc1	-7.7	10.3%	-8.3%
CC(=O)Nc1ccc(NC(=O)c2cc(-c3ccc4c(c3)OCCO4)on2)cc1	-4.9	8.8%	?
CCCc1c(OCCCCc2nn[nH]n2)ccc(C(C)=O)c1O	86.6*	-0.4%	-10.1%
Cc1ccc(/C=C/C(=O)N2CCC(c3nc4ccccc4o3)CC2)cc1	-7.4	18.5%	-17.0%
CC(=O)c1ccc(NC(=O)Cn2nc(N3CCN(c4ccccc4)CC3)ccc2=O)cc1	-19.7	-20.6%	-12.6%
CCOc1ccc(NC(=O)NCCCN2CCN(c3ccc(F)cc3)CC2)cc1	9.4	1.3%	?
COC(=O)c1ccc(NC(=O)CSc2nc3cc4ccccc4cc3[nH]2)cc1	93.7*	-9.0%[11.5 µM]	-8.7%
CCOC(=O)C(CC)Sc1ncnc2sc3c(c12)CCCC3 (configuration not stated)	46.8	-20.2%	-28.8%
CC(C)n1cnc2c(NCCc3ccc(O)cc3)nc(-c3csc4ccccc34)nc21	/	?	-66.9%
COc1ccc(C(=O)NCC(c2cccs2)S(=O)(=O)c2ccc(F)c(C)c2)cc1 (configuration not stated)	66.1*	-29.6%	-20.5%
Cc1nc(SCC(=O)Nc2ccc(Br)cc2)[nH]c(=O)c1Cc1ccccc1	?	?	-32.7%
Clc1cccc(-c2noc3ncnc(NC4CCCCC4)c23)c1	90.6*	?	-31.4%
CCc1ccc(Sc2cc(C(=O)NCCCN3CCCC(C)C3)c3ccccc3n2)cc1 (configuration not stated)	88.0*	-15.1%	-20.9%
C=C(C)C(=O)OCC(O)CO (configuration not stated)	-1.0	10.7%	-8.8%
CC(C)OCCCNc1ncnc2sc3c(c12)CCCC3	104.1*	?	-39.0%
C[C@H](NCc1ccc(OCc2cccc(F)c2)cc1)C(N)=O	/	?	8.5%
Cc1ccc(NC(=O)CN2C(=O)COc3ccc(S(=O)(=O)N4CCCCC4)cc32)cc1Cl	-29.9	-14.8%	-21.1%
COc1ccc(S(=O)(=O)N(CC(=O)NC(C)c2ccccc2)c2ccc(C)cc2)cc1OC (configuration not stated)	76.1*	?	-52.8%
CC(=O)c1ccc(N2CCN(C(=O)C3CCN(S(=O)(=O)c4cccc5nonc45)CC3)CC2)cc1	?	-12.4%	-18.0%
Cc1ccc(C)c(N2CCN(C(=O)C3CCN(c4nc(-c5ccc(C(C)C)cc5)no4)CC3)CC2)c1	-17.7	0.112µM*	-93.2%
CC[C@H]1OC(=O)[C@H](C)[C@@H](O[C@H]2C[C@@](C)(OC)[C@@H](O)[C@H](C)O2)[C@H](C)[C@@H](O[C@@H]2O[C@@H](C)C[C@H](N(C)C)[C@@H]2O)[C@](C)(O)C[C@@H](C)C(=O)[C@H](C)[C@@H](O)[C@]1(C)O	/	0.3%	-12.0%
SMILES	DRV1 agonist	HTT promoter inh	HTT-AS promoter
CCOc1ccccc1N=Nc1c(C)[nH]n(-c2nc(-c3ccccc3)cs2)c1=O	/	-2.0%	-7.4%
CCCCCCOc1ccccc1C(N)=O	23.6	-1.8%	-5.9%
COc1ccc(CCC(=O)c2c(O)cc(O[C@@H]3O[C@H](CO)[C@@H](O)[C@H](O)[C@@H]3O[C@@H]3O[C@@H](C)[C@H](O)[C@@H](O)[C@@H]3O)cc2O)cc1O	/	?	-49.9%
CCC(C(=O)OCCN1CCOC(c2ccccc2)C1C)c1ccccc1 (configuration not stated)	61.8*	-13.5%	-19.6%
Cc1cccc(N(C)c2nc3ccc(C)cc3n3cnnc23)c1	66.1*	13.3%	13.5%
Cc1nc2cc(-c3ccccc3)nn2c(C)c1CCC(=O)N1CCN(c2ccc(F)cc2)CC1	5.9	2µM*	-75.4%
OC[C@H]1O[C@@H](OCCc2ccc(O)cc2)[C@H](O)[C@@H](O)[C@H]1O	2.7	-31.5%	-20.8%
CCC(CC)C(=O)Nc1cccc(-c2cn3cccnc3n2)c1	28.2	19.2%	5.0%
